Test results from PubChem BioAssay AID1159580 (chemical genetic matrix, 2015).
Screen size: about 5,500 compounds; about 2,000 (36%) were called active. Another 18% or so got no clear call; they are omitted. Rule as the data show it: active = normalized growth mostly below about 0.91 (no sharp cut-off); inconclusive = no clear call, values can overlap the other calls; inactive = mostly above about 0.92. The list shows a part of the results.

Test: chemical genetic growth profiling, strain panel (AID 1159580);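 also: tested at 20 µM; growth read once vehicle control cultures reached saturation at 30 °C; 1 = growth at the plate median or of vehicle wells; lower values mean less growth of the strain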
Conditions: growth OD
[1] = S. cerevisiae deletion strains, locus YAL013W, strain DEP1, hits give low values
[2] = S. cerevisiae deletion strains, locus YBR229C, strain ROT2, hits give low values
[3] = S. cerevisiae deletion strains, locus YDL101C, strain DUN1, hits give low values
[4] = S. cerevisiae deletion strains, locus YDL134C, strain PPH21, hits give low values
[5] = S. cerevisiae deletion strains, locus YDR150W, strain NUM1, hits give low values
[6] = S. cerevisiae deletion strains, locus YEL061C, strain CIN8, hits give low values
[7] = S. cerevisiae deletion strains, locus YGR078C, strain PAC10, hits give low values
[8] = S. cerevisiae deletion strains, locus YHR030C, strain SLT2, hits give low values
[9] = S. cerevisiae deletion strains, locus YJR043C, strain POL32, hits give low values
[10] = S. cerevisiae deletion strains, locus YJR075W, strain HOC1, hits give low values
[11] = S. cerevisiae deletion strains, locus YKL190W, strain CNB1, hits give low values
[12] = S. cerevisiae deletion strains, locus YLR039C, strain RIC1, hits give low values
[13] = S. cerevisiae deletion strains, locus YLR262C, strain YPT6, hits give low values
[14] = S. cerevisiae deletion strains, locus YMR263W, strain SAP30, hits give low values
[15] = S. cerevisiae deletion strains, locus YNL128W, strain TEP1, hits give low values
[16] = S. cerevisiae deletion strains, locus YNL153C, strain GIM3, hits give low values
[17] = S. cerevisiae deletion strains, locus YNL322C, strain KRE1, hits give low values
[18] = S. cerevisiae deletion strains, locus YOL006C, strain TOP1, hits give low values
[19] = S. cerevisiae deletion strains, locus YPL055C, strain LGE1, hits give low values
[20] = S. cerevisiae deletion strains, locus YPL241C, strain CIN2, hits give low values
[21] = S. cerevisiae strains, strain wild type, hits give low values
[22] = S. cerevisiae deletion strains, locus YHR087W, strain rtc3, hits give low values
[23] = S. cerevisiae deletion strains, locus YJL187C, strain SWE1, hits give low values
[24] = S. cerevisiae deletion strains, locus YLR058C, strain SHM2 (second series), hits give low values
[25] = S. cerevisiae deletion strains, locus YLR085C, strain ARP6, hits give low values
[26] = S. cerevisiae deletion strains, locus YML094W, strain GIM5, hits give low values
[27] = S. cerevisiae deletion strains, locus YMR219W, strain ESC1, hits give low values
[28] = S. cerevisiae deletion strains, locus YNL298W, strain CLA4 (second series), hits give low values
[29] = S. cerevisiae deletion strains, locus YNR030W, strain Alg12, hits give low values
[30] = S. cerevisiae deletion strains, locus YPR135W, strain CTF4, hits give low values

Measured: normalized growth

CC(C)[C@]12O[C@H]1[C@@H]1O[C@@]13[C@@]1(C)CCC4=C(COC4=O)[C@@H]1C[C@@H]1O[C@@]13C2=O
inactive: [1] 1.01 | S. cerevisiae deletion strains, locus YBR021W, strain FUR4, hits give low values 0.991 | [2] 1.01 | S. cerevisiae deletion strains, locus YCL029C, strain bik1, hits give low values 0.998 | S. cerevisiae deletion strains, locus YDL035C, strain GPR1, hits give low values 1.01 | S. cerevisiae deletion strains, locus YDL074C, strain BRE1, hits give low values 1.03 | [3] 1.02 | [4] 1.01 | S. cerevisiae deletion strains, locus YDL185W, strain tfp1, hits give low values 1 | S. cerevisiae deletion strains, locus YDL192W, strain arf1, hits give low values 0.994 | S. cerevisiae deletion strains, locus YDR101C, strain arx1, hits give low values 0.977 | [5] 1.02 | S. cerevisiae deletion strains, locus YDR162C, strain NBP2, hits give low values 1.02 | S. cerevisiae deletion strains, locus YDR318W, strain mcm21, hits give low values 0.979 | S. cerevisiae deletion strains, locus YDR388W, hits give low values 0.996 | S. cerevisiae deletion strains, locus YDR502C, strain sam2, hits give low values 1.01 | [6] 1.01 | S. cerevisiae deletion strains, locus YER110C, hits give low values 0.987 | S. cerevisiae deletion strains, locus YER155C, strain BEM2, hits give low values 1.02 | S. cerevisiae deletion strains, locus YER167W, strain BCK2, hits give low values 1.01 | S. cerevisiae deletion strains, locus YGL078C, strain dbp3, hits give low values 1.01 | S. cerevisiae deletion strains, locus YGL086W, strain mad1, hits give low values 0.988 | S. cerevisiae deletion strains, locus YGL248W, strain PDE1, hits give low values 1.01 | [7] 1.02 | S. cerevisiae deletion strains, locus YGR135W, strain pre9, hits give low values 0.995 | S. cerevisiae deletion strains, locus YGR229C, strain SMI1, hits give low values 1.01 | S. cerevisiae deletion strains, locus YGR252W, strain gcn5, hits give low values 0.922 | [8] 1.01 | S. cerevisiae deletion strains, locus YHR079C, strain IRE1 (second series), hits give low values 0.992 | S. cerevisiae deletion strains, locus YHR094C, strain hxt1, hits give low values 0.991 | S. cerevisiae deletion strains, locus YHR129C, strain ARP1, hits give low values 1.01 | S. cerevisiae deletion strains, locus YHR200W, strain rpn10, hits give low values 0.997 | S. cerevisiae deletion strains, locus YIL066C, strain RNR3, hits give low values 1 | S. cerevisiae deletion strains, locus YIL073C, strain SPO22, hits give low values 0.958 | S. cerevisiae deletion strains, locus YIL125W, strain kgd1, hits give low values 1.01 | S. cerevisiae deletion strains, locus YIR030C, strain dcg1, hits give low values 0.998 | S. cerevisiae deletion strains, locus YJL095W, strain BCK1, hits give low values 1 | S. cerevisiae deletion strains, locus YJL134W, strain LCB3, hits give low values 1.01 | S. cerevisiae deletion strains, locus YJL168C, strain set2, hits give low values 0.993 | S. cerevisiae deletion strains, locus YJL187C, strain SWE1 (second series), hits give low values 1.02 | [9] 0.987 | [10] 1.02 | S. cerevisiae deletion strains, locus YKL009W, strain mrt4, hits give low values 0.994 | S. cerevisiae deletion strains, locus YKL068W, hits give low values 0.994 | S. cerevisiae deletion strains, locus YKL085W, strain MDH1 (second series), hits give low values 0.997 | S. cerevisiae deletion strains, locus YKL085W, strain MDH1, hits give low values 0.997 | [11] 1.01 | S. cerevisiae deletion strains, locus YKR001C, strain vps1, hits give low values 0.997 | [12] 1.01 | S. cerevisiae deletion strains, locus YLR058C, strain SHM2, hits give low values 1.01 | S. cerevisiae deletion strains, locus YLR102C, strain apc9, hits give low values 1 | [13] 0.979 | S. cerevisiae deletion strains, locus YLR268W, strain sec22, hits give low values 0.984 | S. cerevisiae deletion strains, locus YLR330W, strain CHS5, hits give low values 1.01 | S. cerevisiae deletion strains, locus YLR342W, strain FKS1 (second series), hits give low values 0.978 | S. cerevisiae deletion strains, locus YLR371W, strain rom2, hits give low values 1 | S. cerevisiae deletion strains, locus YLR418C, strain cdc73, hits give low values 0.995 | S. cerevisiae deletion strains, locus YML016C, strain PPZ1, hits give low values 1.01 | S. cerevisiae deletion strains, locus YML032C, strain rad52, hits give low values 0.972 | S. cerevisiae deletion strains, locus YML124C, strain tub3, hits give low values 0.996 | S. cerevisiae deletion strains, locus YMR078C, strain ctf18, hits give low values 0.989 | S. cerevisiae deletion strains, locus YMR223W, strain ubp8, hits give low values 0.976 | [14] 1.03 | S. cerevisiae deletion strains, locus YMR307W, strain GAS1, hits give low values 1.04 | S. cerevisiae deletion strains, locus YNL067W, strain RPL9B, hits give low values 1.02 | [15] 1.03 | [16] 1.03 | S. cerevisiae deletion strains, locus YNL233W, strain BNI4, hits give low values 1.04 | S. cerevisiae deletion strains, locus YNL250W, strain rad50, hits give low values 0.992 | S. cerevisiae deletion strains, locus YNL271C, strain bni1, hits give low values 0.998 | S. cerevisiae deletion strains, locus YNL298W, strain CLA4, hits give low values 1.01 | S. cerevisiae deletion strains, locus YNL307C, strain MCK1, hits give low values 0.983 | [17] 1.01 | S. cerevisiae deletion strains, locus YNR052C, strain pop2, hits give low values 0.978 | [18] 1.01 | S. cerevisiae deletion strains, locus YOL012C, strain htz1 0.999 | S. cerevisiae deletion strains, locus YOL147C, strain pex11, hits give low values 0.996 | S. cerevisiae deletion strains, locus YOR061W, strain CKA2, hits give low values 1.01 | S. cerevisiae deletion strains, locus YOR069W, strain VPS5, hits give low values 1.01 | S. cerevisiae deletion strains, locus YOR136W, strain idh2, hits give low values 0.99 | S. cerevisiae deletion strains, locus YOR144C, strain elg1, hits give low values 0.997 | S. cerevisiae deletion strains, locus YOR184W, strain ser1, hits give low values 0.966 | S. cerevisiae deletion strains, locus YOR316C, strain cot1, hits give low values 0.997 | [19] 1.06 | [20] 1.01 | S. cerevisiae deletion strains, locus YPR119W, strain clb2, hits give low values 0.999 | S. cerevisiae deletion strains, locus YPR141C, strain kar3, hits give low values 0.987 | S. cerevisiae deletion strains, locus YPR163C, strain tif3, hits give low values 1 | S. cerevisiae deletion strains, locus YPR167C, strain met16, hits give low values 0.99 | S. cerevisiae deletion strains, strain wtn01, hits give low values 1.02 | [21] 1.01

Cc1onc(-c2c(Cl)cccc2Cl)c1C(=O)N1CCN(c2ncccc2C(F)(F)F)CC1
inactive: [1] 1.01 | [2] 1 | [3] 1.03 | [4] 0.988 | [5] 0.997 | [6] 1.03 | [7] 1 | [8] 0.908 | [22] 1 | [23] 0.992 | [9] 0.966 | [10] 0.999 | [11] 1 | [12] 0.99 | [24] 0.983 | [25] 0.921 | [13] 0.964 | [26] 1.11 | [27] 0.991 | [14] 0.977 | [15] 1 | [16] 1 | [28] 0.997 | [17] 0.994 | [29] 0.966 | [18] 0.934 | [19] 1.06 | [20] 0.99 | [30] 1.08 | [21] 0.972

COC(=O)c1cn(Cc2ccc(C(F)(F)F)cc2)cc(F)c1=O
inactive: [1] 1.02 | [2] 0.996 | [3] 0.996 | [5] 0.923 | [6] 0.998 | [7] 1 | [8] 1.08 | [22] 1 | [23] 1.04 | [9] 0.99 | [10] 1 | [12] 1.02 | [24] 0.996 | [25] 1.09 | [13] 1.04 | [26] 1.03 | [27] 1 | [14] 0.931 | [15] 1.01 | [16] 0.988 | [28] 1.02 | [17] 1.01 | [29] 1.02 | [18] 1.04 | [19] 0.921 | [20] 1.01 | [30] 1.05 | [21] 1.02
